# Assay results as given in PubChem BioAssay (NCATS).
# Unmarked numbers belong to inactive results. Results filed as inconclusive are left out. Entries that show only a call come without a potency. Active and inactive are the calls of the source. Unless noted, calls follow the shape of the dose curve; as a rule, active = well fitted curve in the direction sought with a large enough effect; inconclusive = small, poorly fitted or top-dose-only effect, or another doubt; inactive = no such curve, though single readings can be large; an effect the other way counts as inactive or inconclusive.
# How the values were obtained:
# [1] = biological target: Glucocorticoid receptor (Homo sapiens) (UniProt P04150); assay: GR-GFP Redistribution (AID 450;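 active = compounds whose dose series gives a full or clear partial fitted curve of increased nuclear translocation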; also: potency is read from the fitted curve at half-maximal effect); conditions: U2OS GR-GFP nuclear translocation, laser cytometry, 2 h
# [2] = biological target: Glucocorticoid receptor (Homo sapiens) (UniProt P04150); assay: GR-EFC Redistribution (AID 451; calls by dose curve; also: potency is read from the fitted curve at half-maximal effect); conditions: CHO-K1 GR-EFC translocation, beta-gal luminescence, 2 h
# In short: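 CHO-K1 cells stably expressing nuclear-localized β-gal enzyme acceptor and GR fused C-terminally to the enzyme donor fragment; ligand-driven nuclear translocation restores β-gal by complementation. Compounds titrated up to 46 uM final, 2 h at 37 °C; luminescence read.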
# [3] = biological target: Mitogen-activated protein kinase 10 (Mus musculus) (UniProt Q61831); assay: JNK3 AlphaScreen Assay (AID 530; active = well fitted curve in either direction with a large enough effect, not every such curve was filed as active;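 also: kinase came from lysate of stimulated human HepG2 cells; signal reports phosphorylation of biotinylated GST-cJun 1-79 at Ser73 with 10 µM ATP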); conditions: JNK3 lysate, c-Jun phosphorylation; series mostly up to 57.1 µM
# In short: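 Phosphorylation of biotinylated GST-cJun(1-79) at Ser73 is measured by AlphaScreen proximity luminescence. Enzyme is JNK3 in HepG2 lysates activated with interleukin-1beta and tumor necrosis factor alpha; ATP is 10 uM final.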
# [4] = biological target: DNA dC->dU-editing enzyme APOBEC-3G (Homo sapiens) (UniProt Q9HC16); assay: qHTS for inhibitors of Vif-A3G interactions: Validation (AID 588379); conditions: Vif-A3G protein interaction assay; series mostly up to 46.1 µM
# In short: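 Yellow fluorescence (Ex 488, Em 500-530) of Vif-coexpressing HeLa A3G-eYFP cells, scanned by Acumen cytometer, reports blocked A3G degradation. Cells plated at 700/well overnight at 37 deg C before compound addition, then a further overnight compound incubation at 37 deg C.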
# [5] = tested on: Zika virus NS2B-NS3 protease; assay: Primary screen GU AMC qHTS for Zika virus inhibitors (AID 1347154); conditions: Zika NS2B-NS3 unlinked protease, AMC fluorogenic substrate; series mostly up to 54.1 µM; also: nearly all actives have a fitted effect of over 70% in size
# In short: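 Unlinked Zika NS2B hydrophilic domain/NS3 protease domain noncovalent complex (25 nM final) in 10 mM Tris-HCl pH 8.0, 0.01% Tween 20, with AMC peptide substrate. Fluorescence (ex 340, em 450 nm) change over 15 min, room temperature; percent inhibition fitted to 4-parameter Hill equation.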
# [6] = Counterscreen qHTS for small molecule stabilizers of the endoplasmic reticulum resident proteome: GLuc-NoTag assay (AID 1508627); conditions: Gaussia luciferase NoTag secretion counterscreen, luminescence, thapsigargin 100 nM for final 4 h; series mostly up to 76.4 µM
# In short: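 Secreted GLuc lacking the SERCaMP modification is measured in SH-SY5Y cells exposed to compound for 19 h and then to thapsigargin (100 nM, 4 h) to deplete ER calcium; hits retested at 11 concentrations, up to 76.6 uM.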
# [7] = Confirmatory qHTS for small molecule stabilizers of the endoplasmic reticulum resident proteome: Secreted ER Calcium Modulated Protein (SERCaMP) assay (AID 1508628); conditions: SERCaMP secreted luciferase ER calcium/proteostasis reporter; series mostly up to 76.3 µM; also: potency is read from the fitted curve at half-maximal effect; nearly all actives have a fitted effect of over 40% in size
# In short: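 Reporter secretion upon ER calcium depletion (100 nM thapsigargin, 4 h, 37C) is measured as medium luminescence with coelenterazine, after 16 h compound pretreatment of SH-SY5Y-GLuc-SERCaMP cells; primary at three concentrations up to 38.3 uM, follow-up at 11 (up to 76.6 uM).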
# [8] = Cell Viability qHTS for small molecule stabilizers of the endoplasmic reticulum resident proteome (AID 1508629); conditions: cell viability counter-screen, 100 nM thapsigargin for final 4 h;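 also: human SH-SY5Y neuroblastoma cells carrying the GLuc-SERCaMP reporter; compound exposure about 46 h in total before the viability read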
# Glucocorticoid receptor (Homo sapiens), sequence (P04150 whole entry, looked up, the tested form may be a part): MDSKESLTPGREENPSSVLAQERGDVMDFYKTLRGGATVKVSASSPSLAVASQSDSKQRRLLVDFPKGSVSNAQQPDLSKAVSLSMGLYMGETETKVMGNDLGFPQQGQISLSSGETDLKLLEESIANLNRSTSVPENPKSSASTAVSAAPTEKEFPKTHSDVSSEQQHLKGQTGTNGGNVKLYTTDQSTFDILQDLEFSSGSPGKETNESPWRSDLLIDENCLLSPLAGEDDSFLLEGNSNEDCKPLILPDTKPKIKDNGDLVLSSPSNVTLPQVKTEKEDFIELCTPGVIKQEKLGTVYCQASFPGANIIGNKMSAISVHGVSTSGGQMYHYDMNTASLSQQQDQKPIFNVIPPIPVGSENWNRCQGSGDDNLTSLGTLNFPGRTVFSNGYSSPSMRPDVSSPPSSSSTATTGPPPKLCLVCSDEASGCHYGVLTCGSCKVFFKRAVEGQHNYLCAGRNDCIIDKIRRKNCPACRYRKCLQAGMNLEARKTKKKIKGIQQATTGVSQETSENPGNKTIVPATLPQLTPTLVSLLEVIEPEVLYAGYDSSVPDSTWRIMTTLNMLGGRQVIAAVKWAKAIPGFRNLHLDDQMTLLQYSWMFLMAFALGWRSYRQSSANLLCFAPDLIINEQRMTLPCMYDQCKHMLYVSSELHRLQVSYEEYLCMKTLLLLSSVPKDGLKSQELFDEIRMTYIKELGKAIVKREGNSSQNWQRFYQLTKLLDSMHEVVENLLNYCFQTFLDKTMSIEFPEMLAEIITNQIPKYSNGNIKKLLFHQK
# DNA dC->dU-editing enzyme APOBEC-3G (Homo sapiens), sequence (Q9HC16 whole entry, looked up): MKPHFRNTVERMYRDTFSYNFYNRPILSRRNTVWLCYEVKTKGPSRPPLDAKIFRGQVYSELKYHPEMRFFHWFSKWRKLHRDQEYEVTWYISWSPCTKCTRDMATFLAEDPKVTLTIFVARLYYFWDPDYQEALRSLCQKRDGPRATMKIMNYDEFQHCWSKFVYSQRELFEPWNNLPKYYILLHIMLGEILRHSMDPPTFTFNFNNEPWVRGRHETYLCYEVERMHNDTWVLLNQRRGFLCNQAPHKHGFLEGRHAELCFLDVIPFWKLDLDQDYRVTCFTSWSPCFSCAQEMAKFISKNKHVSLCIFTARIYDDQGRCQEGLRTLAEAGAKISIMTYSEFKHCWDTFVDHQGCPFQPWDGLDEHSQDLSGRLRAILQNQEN
compound,measurement,setting,value
CN1C[C@H](C(=O)N[C@]2(C)O[C@@]3(O)[C@H]4CCCN4C(=O)[C@H](Cc4ccccc4)N3C2=O)C[C@H]2c3cccc4[nH]cc(c34)C[C@@H]21,Potency,[1],> 46 µM
same,Potency,[2],> 46 µM
same,Potency,[3],inactive
same,Potency,[4],inactive
same,Potency,[5],inactive
same,Potency,[6],inactive
same,Potency,[7],25.1 µM (active)
same,max response,[8],18%
